Source: PubChem BioAssay (Tox21)
Results filed as inconclusive are left out. Values without a mark were called inactive. Calls come from the whole dose curve.

Test: qHTS assay to identify small molecule agonists of the progesterone receptor (PR) signaling pathway - cell viability counter screen (AID 1346799); note: nearly all actives have a fitted effect of over 45% in size
Details: PR-UAS-bla HEK293T viability, CellTiter-Glo luminescence, 16 h; series mostly up to 92.4 µM; activity change, negative = cytotoxicity: at the top concentration
Outline: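 Cytotoxicity in PR-bla HEK293T cells: 16 h compound, 37C; CellTiter-Glo added post-FRET read; luminescence after 30 min RT.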
% is set by controls: 0 for no effect and ±100 for the full control effect.

First: CCCc1nn(C)c2c(=O)[nH]c(-c3cc(S(=O)(=O)N4CCN(C)CC4)ccc3OCC)nc12
Second: CN1CCC(=C2c3ccccc3CCc3cccnc32)CC1
The “activity change, negative = cytotoxicity” value of the first is higher: 13.1% [at 42.5 µM] for the first, -8.7% [at 42.5 µM] for the second.

Going from `CN(C)C(=O)Oc1ccc[n+](C)c1` to `CCC(C)(CN(C)C)OC(=O)c1ccccc1` (stereo not given), the “activity change, negative = cytotoxicity” value falls from 4.99% [at 42.5 µM] to 0.127% [at 42.5 µM].

Compared with `CCC(C(=O)NC(=O)NC(C)=O)c1ccccc1` (stereo not given), `C[N+]1(C)[C@@H]2CC(OC(=O)[C@H](CO)c3ccccc3)C[C@H]1[C@@H]1O[C@@H]12` (stereo not given in full) is lower in “activity change, negative = cytotoxicity” value: 6.09% [at 42.5 µM] for the first, -3.54% [at 42.5 µM] for the second.

Compared with `CC(=O)N[C@H]1[C@H]([C@H](O)[C@H](O)CO)OC(C(=O)O)=C[C@@H]1N=C(N)N`, `NC(=O)N[C@@H](CCC(=O)O)C(=O)O` is lower in “activity change, negative = cytotoxicity” value: 10.9% [at 42.5 µM] for the first, 6.82% [at 42.5 µM] for the second.

First: Cc1c(N)c(=O)n(-c2ccccc2)n1C
Second: Cc1coc2ccccc2c1=O
The “activity change, negative = cytotoxicity” value of the first is higher: 11.8% [at 42.5 µM] for the first, 4.35% [at 42.5 µM] for the second.

First: COc1ccccc1OCC1CNC(=O)O1 (stereo not given)
Second: CN1[C@@H]2CC[C@H]1CC(OC(=O)C(O)c1ccccc1)C2 (stereo not given in full)
The “activity change, negative = cytotoxicity” value of the first is higher: 1.87% [at 42.5 µM] for the first, -10% [at 42.5 µM] for the second.

First: C[C@@H]1CCC[C@H](C)N1
Second: Cc1cccc(C)c1NC(=O)CC12CCCN1CCC2
The “activity change, negative = cytotoxicity” value of the first is higher: -1.45% [at 42.5 µM] for the first, -4.49% [at 42.5 µM] for the second.

First: C[C@H]1[C@H](NC(=O)/C(=N/OC(C)(C)C(=O)O)c2csc(N)n2)C(=O)N1S(=O)(=O)O (stereo in doubt)
Second: CO[C@@]1(NC(=O)C(C(=O)O)c2ccc(O)cc2)C(=O)N2C(C(=O)O)=C(CSc3nnnn3C)CO[C@@H]21 (stereo not given in full)
The “activity change, negative = cytotoxicity” value of the first is lower: -6.83% [at 42.5 µM] for the first, -5.79% [at 42.5 µM] for the second.

Going from `CCOC(=O)C(=O)CCCCCCl` to `c1ccc2sc(SN3CCOCC3)nc2c1`, the “activity change, negative = cytotoxicity” value falls from -2.72% [at 42.5 µM] to -7.31% [at 42.5 µM].

Compared with `CCOC(=O)COc1cc(-n2ncc(C(F)(F)F)c(C)c2=O)c(F)cc1Cl`, `COc1ccnc(CS(=O)c2nc3cc(OC(F)F)ccc3[nH]2)c1OC` (stereo not given) is higher in “activity change, negative = cytotoxicity” value: 0.536% for the first, 6.13% for the second.

Compared with `CCC(=O)OCc1ccccc1`, `CCCCCC(=O)OCCc1ccccc1` is lower in “activity change, negative = cytotoxicity” value: 0.465% for the first, -0.301% for the second.

Going from `CCN1C=CN(C)C1C` (stereo not given) to `CC(C)[C@H]1CC[C@@H](C)CC1=O`, the “activity change, negative = cytotoxicity” value rises from -7.03% to -1.84%.

First: C1CCC2(CCCCO2)OC1
Second: C=CC(C)(CCC=C(C)C)OC(=O)CC (stereo not given)
The “activity change, negative = cytotoxicity” value of the first is higher: 4.19% for the first, 1.82% for the second.

Going from `CN(C)CCN(C)CCN(C)C` to `CCC(C)(CCCC(C)C)OC(C)=O` (stereo not given), the “activity change, negative = cytotoxicity” value rises from 2.98% to 12.6%.

Going from `CCCCCCCCCCCCSC` to `C=CCCCCCCCCC(=O)OCC`, the “activity change, negative = cytotoxicity” value falls from -3.44% to -15%.

Compared with `C=CCCC(=O)O`, `C=CC(=O)OCCCl` is higher in “activity change, negative = cytotoxicity” value: -5.44% for the first, 1.39% for the second.

First: CO[Si](C)(OC)c1ccccc1
Second: CC(C)(C#N)Nc1nc(Cl)nc(NC2CC2)n1
The “activity change, negative = cytotoxicity” value of the first is higher: 8.42% for the first, -8.23% for the second.

`CN1CCN(c2cc3c(nn2)Oc2ccccc2N3C)CC1` gave an activity change, negative = cytotoxicity of -4.66% [at 19 µM].
